# According to PubChem BioAssay (Tox21):
# “And” between values parts separate entries of the source, which are not always exact repeats. Identical values can stand only once. A number with no mark means an inactive call. Inconclusive results are not listed. A call without a number means that no potency is given here. The source made the active and inactive calls. Calls follow the shape of the dose curve; as a rule, active = well fitted curve in the direction sought with a large enough effect in the repeat runs; inconclusive = weak or mixed curves; inactive = no such curve, though single readings can be large; an effect the other way counts as inactive or inconclusive.
# What was measured:
# [1] = Human pregnane X receptor (PXR) small molecule agonists, qHTS cell viability counter screen (AID 1346977); also: nearly all actives have a fitted effect of over 50% in size
# Outline: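 Readout is CellTiter-Fluor fluorescence from PXR-Luc HepG2 cells. Plated cells rested 5hr, then were treated with compounds for 24hr at 37C and 5% CO2, with reagent present during the last hour.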
# [2] = Caspase-3/7 induction in HepG2 cells by small molecules, qHTS assay (AID 1346978); also: nearly all actives have a fitted effect of over 15% in size; also: potency is read from the fitted curve at half-maximal effect
# Outline: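 Wild-type HepG2 cells, 2,000/well, settled 5 hr at 37 C and 5% CO2, then compound-treated for 17 hr; caspase-3/7 activity read by luminescent Caspase-Glo 3/7 after 30 min at room temperature.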
# [3] = Caspase-3/7 induction in CHO-K1 cells by small molecules, qHTS assay (AID 1346980); also: nearly all actives have a fitted effect of over 15% in size
# Outline: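 Wild-type CHO-K1 cells exposed to compounds for 17hr at 37 C, 5% CO2. Caspase-3/7 activity then measured by Caspase-Glo 3/7 luminescence after 30min at room temperature.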
# [4] = Caspase-3/7 induction in HepG2 cells by small molecules, qHTS cell viability counter screen (AID 1346981); also: nearly all actives have a fitted effect of over 30% in size; also: potency is read from the fitted curve at half-maximal effect
# Outline: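 Wild-type HepG2 cells, 2,000/well, settled 5 hr at 37 C, 5% CO2 before compound addition. Viability read by CellTiter-Fluor fluorescence, reagent added after 16 hr compound exposure, then 1 hr at 37C, in the same wells as the caspase read.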
# [5] = molecular target: Cytochrome P450 2D6 (Homo sapiens) (UniProt P10635); experiment: Cytochrome P450 Family 2 Subfamily D Member 6 (CYP2D6) small molecule antagonists: luciferase reporter qHTS assay (AID 1671196); also: nearly all actives have a fitted effect of over 50% in size; also: potency is read from the fitted curve at half-maximal effect
# Sequence of Cytochrome P450 2D6 (Homo sapiens) (P10635 whole entry, looked up): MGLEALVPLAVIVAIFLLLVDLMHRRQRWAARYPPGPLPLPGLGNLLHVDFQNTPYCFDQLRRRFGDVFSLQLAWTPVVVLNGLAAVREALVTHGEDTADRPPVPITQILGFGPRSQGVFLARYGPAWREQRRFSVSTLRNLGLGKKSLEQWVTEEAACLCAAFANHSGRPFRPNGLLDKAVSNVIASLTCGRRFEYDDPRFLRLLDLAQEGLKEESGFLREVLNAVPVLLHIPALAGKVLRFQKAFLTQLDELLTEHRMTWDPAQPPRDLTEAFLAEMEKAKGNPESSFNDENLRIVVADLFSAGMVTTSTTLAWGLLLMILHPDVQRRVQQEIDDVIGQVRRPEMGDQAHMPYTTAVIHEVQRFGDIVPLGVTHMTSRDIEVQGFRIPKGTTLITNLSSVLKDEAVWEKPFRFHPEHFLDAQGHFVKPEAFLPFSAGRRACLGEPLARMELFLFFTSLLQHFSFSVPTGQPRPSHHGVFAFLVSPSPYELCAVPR
# Outline: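 Cell-free P450-Glo system: CYP2D6 with proluciferin substrate was pre-incubated with compound for 10 min, then reacted with NADPH regeneration for 1 h at room temperature. Luciferin product was detected after 20 min, and data were reported as relative luminescence units.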
# [6] = molecular target: Cytochrome P450 2C9 (Homo sapiens) (UniProt P11712); experiment: Cytochrome P450 Family 2 Subfamily C Member 9 (CYP2C9) small molecule antagonists: luciferase reporter qHTS assay (AID 1671198); also: nearly all actives have a fitted effect of over 50% in size; also: potency is read from the fitted curve at half-maximal effect
# Sequence of Cytochrome P450 2C9 (Homo sapiens) (P11712 whole entry, looked up): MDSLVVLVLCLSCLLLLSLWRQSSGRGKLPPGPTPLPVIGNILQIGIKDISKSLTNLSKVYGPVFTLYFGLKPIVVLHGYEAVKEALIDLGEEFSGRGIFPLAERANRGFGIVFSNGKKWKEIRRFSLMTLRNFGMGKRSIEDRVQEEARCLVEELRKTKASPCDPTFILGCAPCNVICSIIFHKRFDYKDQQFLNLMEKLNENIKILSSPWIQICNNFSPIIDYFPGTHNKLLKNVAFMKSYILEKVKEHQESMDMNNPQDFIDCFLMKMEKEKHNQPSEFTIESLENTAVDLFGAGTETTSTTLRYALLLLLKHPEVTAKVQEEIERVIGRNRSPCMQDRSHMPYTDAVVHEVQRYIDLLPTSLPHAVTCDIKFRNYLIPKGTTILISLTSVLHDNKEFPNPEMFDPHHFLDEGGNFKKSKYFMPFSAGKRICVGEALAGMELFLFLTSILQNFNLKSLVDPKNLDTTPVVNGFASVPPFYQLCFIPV
# Outline: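 P450-Glo proluciferin substrate with CYP2C9 enzyme; 10 min RT preincubation, then NADPH regeneration 1 h at 37C; luciferin detection reagent 20 min RT, luminescence in relative luminescence units.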
# [7] = molecular target: Cytochrome P450 3A4 (Homo sapiens) (UniProt P08684); experiment: Cytochrome P450 Family 3 Subfamily A Member 4 (CYP3A4) small molecule antagonists: luciferase reporter qHTS assay (AID 1671201); also: nearly all actives have a fitted effect of over 50% in size; also: potency is read from the fitted curve at half-maximal effect
# Sequence of Cytochrome P450 3A4 (Homo sapiens) (P08684 whole entry, looked up): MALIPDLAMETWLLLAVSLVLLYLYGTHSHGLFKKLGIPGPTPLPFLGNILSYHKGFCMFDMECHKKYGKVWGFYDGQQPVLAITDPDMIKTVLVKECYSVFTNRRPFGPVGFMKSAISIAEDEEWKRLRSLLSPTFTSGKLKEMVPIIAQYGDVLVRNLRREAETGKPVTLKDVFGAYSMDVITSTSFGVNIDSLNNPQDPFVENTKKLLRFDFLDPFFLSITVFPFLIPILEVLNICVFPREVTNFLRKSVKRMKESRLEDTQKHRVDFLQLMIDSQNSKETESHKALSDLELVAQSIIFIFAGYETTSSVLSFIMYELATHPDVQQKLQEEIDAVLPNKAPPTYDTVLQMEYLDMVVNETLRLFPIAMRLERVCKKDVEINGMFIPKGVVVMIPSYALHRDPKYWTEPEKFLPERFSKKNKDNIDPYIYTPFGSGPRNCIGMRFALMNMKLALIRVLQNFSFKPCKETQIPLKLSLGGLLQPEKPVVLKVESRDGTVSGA
# Outline: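 Setup: enzyme-substrate mix, compound pin transfer, 10 min RT. Reaction: NADPH regeneration solution, 1 h RT. Readout: detection reagent stops turnover, luminescence measured after 20 min, expressed in relative luminescence units.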
# [8] = Caspase-3/7 induction in CHO-K1 cells by small molecules, qHTS cell viability counter screen (AID 1346979); also: nearly all actives have a fitted effect of over 35% in size; also: potency is read from the fitted curve at half-maximal effect
# Outline: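 To flag cytotoxic compounds, treated CHO-K1 wild-type cells were given CellTiter-Fluor at 16hr and read fluorescently after 1hr at 37C; the caspase-3/7 luminescence was measured in these same wells.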
# [9] = molecular target: Nuclear receptor subfamily 1 group I member 2 (Rattus norvegicus) (UniProt Q9R1A7); experiment: Rat pregnane X receptor (rPXR) activation by small molecules, qHTS assay (AID 1346983); conditions: rPXR luciferase reporter cells, One-Glo luminescence, 24 h; max activation: stronger effect = higher value; also: nearly all actives have a fitted effect of over 20% in size; also: potency is read from the fitted curve at half-maximal effect
# Sequence of Nuclear receptor subfamily 1 group I member 2 (Rattus norvegicus) (Q9R1A7 whole entry, looked up): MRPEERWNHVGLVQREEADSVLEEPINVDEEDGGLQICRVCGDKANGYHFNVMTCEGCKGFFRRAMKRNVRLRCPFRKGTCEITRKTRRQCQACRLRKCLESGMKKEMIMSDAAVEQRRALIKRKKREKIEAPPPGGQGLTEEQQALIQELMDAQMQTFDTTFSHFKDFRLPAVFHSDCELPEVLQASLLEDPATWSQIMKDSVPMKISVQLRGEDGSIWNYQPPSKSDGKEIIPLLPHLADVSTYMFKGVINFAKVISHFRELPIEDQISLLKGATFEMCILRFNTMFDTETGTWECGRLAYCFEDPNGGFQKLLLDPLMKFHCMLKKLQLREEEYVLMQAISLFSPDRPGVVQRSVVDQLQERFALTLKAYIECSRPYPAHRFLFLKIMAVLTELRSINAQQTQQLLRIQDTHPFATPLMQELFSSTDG
# Outline: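 Cell-based rPXR activation assay: rPXR cells, 2,000 per well, rested 5hr at 37 C, then exposed to compounds in DMSO for 24 hr at 37 C. Luciferase activity read by One-Glo luminescence after 30 min at room temperature.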
# [10] = molecular target: Nuclear receptor subfamily 1 group I member 2 (Homo sapiens) (UniProt O75469); experiment: CYP3A4 induction through human pregnane X receptor (PXR) by small molecules, qHTS assay (AID 1346984); also: nearly all actives have a fitted effect of over 40% in size; also: potency is read from the fitted curve at half-maximal effect
# Sequence of Nuclear receptor subfamily 1 group I member 2 (Homo sapiens) (O75469 whole entry, looked up): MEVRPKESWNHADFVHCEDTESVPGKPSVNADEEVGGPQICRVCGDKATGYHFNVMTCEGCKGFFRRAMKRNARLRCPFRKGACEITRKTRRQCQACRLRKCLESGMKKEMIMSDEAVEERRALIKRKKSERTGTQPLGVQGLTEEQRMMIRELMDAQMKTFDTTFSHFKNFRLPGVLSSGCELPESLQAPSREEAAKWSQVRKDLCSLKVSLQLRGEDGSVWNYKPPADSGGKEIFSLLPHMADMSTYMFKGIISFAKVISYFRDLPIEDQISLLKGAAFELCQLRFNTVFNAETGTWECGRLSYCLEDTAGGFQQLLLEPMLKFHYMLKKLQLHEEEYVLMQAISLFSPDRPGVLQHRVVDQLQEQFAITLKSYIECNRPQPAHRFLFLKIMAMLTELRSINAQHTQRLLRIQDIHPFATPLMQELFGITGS
# Outline: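 DPX-2 HepG2 cells carrying a PXR response element and CYP3A4-promoter luciferase construct, treated with compounds 24 hr at 37C. Then P450-Glo CYP3A4 Luciferin-IPA substrate (3uM final) for 3 hr at 37C, One-Glo added, luminescence read.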
# [11] = molecular target: Nuclear receptor subfamily 1 group I member 2 (Homo sapiens) (UniProt O75469); experiment: Human pregnane X receptor (PXR) activation by small molecules, qHTS assay (AID 1346985); also: nearly all actives have a fitted effect of over 40% in size; also: potency is read from the fitted curve at half-maximal effect
# Outline: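 DPX-2 cells (HepG2 co-transfected with a PXR response element and a CYP3A4-promoter luciferase construct) were seeded at 2,000 per well, rested 5 hr at 37C, then exposed to DMSO-dissolved compounds for 24 hr. Activation was read as luciferase luminescence.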
# [12] = molecular target: Cytochrome P450 2C19 (Homo sapiens) (UniProt P33261); experiment: Cytochrome P450 Family 2 Subfamily C Member 19 (CYP2C19) small molecule antagonists: luciferase reporter qHTS assay (AID 1671197); also: nearly all actives have a fitted effect of over 65% in size; also: potency is read from the fitted curve at half-maximal effect
# Sequence of Cytochrome P450 2C19 (Homo sapiens) (P33261 whole entry, looked up): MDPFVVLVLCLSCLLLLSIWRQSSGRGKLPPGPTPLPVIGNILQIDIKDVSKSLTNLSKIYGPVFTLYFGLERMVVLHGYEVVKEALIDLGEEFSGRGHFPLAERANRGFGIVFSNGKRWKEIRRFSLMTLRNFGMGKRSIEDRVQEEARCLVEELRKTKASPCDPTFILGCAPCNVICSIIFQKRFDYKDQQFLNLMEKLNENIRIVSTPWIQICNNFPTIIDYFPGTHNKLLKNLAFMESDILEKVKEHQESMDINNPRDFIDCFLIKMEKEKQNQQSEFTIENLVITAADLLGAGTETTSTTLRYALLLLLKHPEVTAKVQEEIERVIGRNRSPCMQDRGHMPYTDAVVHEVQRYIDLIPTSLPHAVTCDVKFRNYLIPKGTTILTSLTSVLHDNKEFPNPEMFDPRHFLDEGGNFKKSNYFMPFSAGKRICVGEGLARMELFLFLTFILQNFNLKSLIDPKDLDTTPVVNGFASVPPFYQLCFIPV
# Outline: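 CYP2C19 P450-Glo, 1536-well qHTS. Cpd + enzyme/proluciferin substrate 10 min RT; + NADPH regen, 37C 1 h; stop with luciferin detection reagent, 20 min RT, luminescence (RLU). Pos ctrl ketoconazole.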
# [13] = molecular target: Cytochrome P450 1A2 (Homo sapiens) (UniProt P05177); experiment: Cytochrome P450 Family 1 Subfamily A Member 2 (CYP1A2) small molecule antagonists: luciferase reporter qHTS assay (AID 1671199); also: nearly all actives have a fitted effect of over 50% in size; also: potency is read from the fitted curve at half-maximal effect
# Sequence of Cytochrome P450 1A2 (Homo sapiens) (P05177 whole entry, looked up): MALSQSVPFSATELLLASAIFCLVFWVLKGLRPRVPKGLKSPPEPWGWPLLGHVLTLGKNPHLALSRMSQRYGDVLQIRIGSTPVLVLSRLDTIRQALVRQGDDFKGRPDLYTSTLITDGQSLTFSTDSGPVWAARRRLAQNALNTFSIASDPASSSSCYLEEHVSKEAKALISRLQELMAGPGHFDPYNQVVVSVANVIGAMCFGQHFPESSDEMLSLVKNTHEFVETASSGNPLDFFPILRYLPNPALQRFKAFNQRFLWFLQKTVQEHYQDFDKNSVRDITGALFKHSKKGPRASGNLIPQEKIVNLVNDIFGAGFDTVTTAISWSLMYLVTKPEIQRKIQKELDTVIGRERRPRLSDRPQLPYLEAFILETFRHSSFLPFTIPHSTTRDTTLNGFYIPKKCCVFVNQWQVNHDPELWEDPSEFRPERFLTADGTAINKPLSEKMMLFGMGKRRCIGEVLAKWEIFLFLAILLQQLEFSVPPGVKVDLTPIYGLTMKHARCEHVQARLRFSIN
# Outline: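 P450-Glo CYP1A2 enzyme–proluciferin substrate mix with compound 10 min at room temperature, then NADPH regeneration 1 h at room temperature. Luciferin detection reagent added, luminescence read after 20 min; furafylline positive control.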
# [14] = molecular target: Voltage-gated inwardly rectifying potassium channel KCNH2 (Homo sapiens) (UniProt Q12809); experiment: Human Ether-a-go-go-Related Gene (hERG) channel small molecule antagonists: fluorescence cell-based qHTS assay (AID 1671200); also: nearly all actives have a fitted effect of over 50% in size; also: potency is read from the fitted curve at half-maximal effect
# Sequence of Voltage-gated inwardly rectifying potassium channel KCNH2 (Homo sapiens) (Q12809 whole entry, looked up): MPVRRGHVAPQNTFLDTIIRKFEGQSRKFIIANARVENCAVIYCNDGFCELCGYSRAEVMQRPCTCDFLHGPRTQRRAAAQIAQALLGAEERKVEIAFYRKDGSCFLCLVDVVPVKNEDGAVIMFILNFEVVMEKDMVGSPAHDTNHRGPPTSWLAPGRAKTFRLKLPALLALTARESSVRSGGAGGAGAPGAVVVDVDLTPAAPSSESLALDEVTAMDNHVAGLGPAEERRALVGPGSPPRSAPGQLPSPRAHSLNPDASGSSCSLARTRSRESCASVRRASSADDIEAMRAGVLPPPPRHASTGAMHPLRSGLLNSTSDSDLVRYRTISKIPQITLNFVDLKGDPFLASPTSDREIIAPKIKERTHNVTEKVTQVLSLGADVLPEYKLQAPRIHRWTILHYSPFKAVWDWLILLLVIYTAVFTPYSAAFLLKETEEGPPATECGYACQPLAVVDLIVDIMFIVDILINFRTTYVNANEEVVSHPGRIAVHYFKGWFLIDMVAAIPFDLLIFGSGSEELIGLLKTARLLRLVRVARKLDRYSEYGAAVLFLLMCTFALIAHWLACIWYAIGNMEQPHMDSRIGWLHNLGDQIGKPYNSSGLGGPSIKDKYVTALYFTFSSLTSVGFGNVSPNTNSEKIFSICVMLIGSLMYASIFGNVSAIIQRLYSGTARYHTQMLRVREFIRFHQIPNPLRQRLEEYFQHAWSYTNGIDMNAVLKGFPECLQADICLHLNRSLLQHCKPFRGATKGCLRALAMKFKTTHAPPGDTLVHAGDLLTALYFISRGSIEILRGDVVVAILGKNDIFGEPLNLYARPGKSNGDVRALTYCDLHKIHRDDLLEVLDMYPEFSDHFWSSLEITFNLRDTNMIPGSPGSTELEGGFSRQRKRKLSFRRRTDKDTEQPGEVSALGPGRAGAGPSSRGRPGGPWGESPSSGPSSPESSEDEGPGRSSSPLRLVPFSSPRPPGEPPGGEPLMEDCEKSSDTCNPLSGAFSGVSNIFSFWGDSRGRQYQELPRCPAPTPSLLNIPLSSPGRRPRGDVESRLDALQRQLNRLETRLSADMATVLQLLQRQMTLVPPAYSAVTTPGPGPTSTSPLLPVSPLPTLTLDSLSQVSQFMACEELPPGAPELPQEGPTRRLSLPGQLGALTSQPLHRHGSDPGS
# Outline: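 Measured: Tl+ flux via fluorescence (480/540 nm) in hERG-expressing U2OS cells after 1 h dye loading at room temperature.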
# [15] = molecular target: Nuclear receptor subfamily 1 group I member 2 (Homo sapiens) (UniProt O75469); experiment: Human pregnane X receptor (PXR) small molecule agonists, qHTS assay (AID 1346982); also: nearly all actives have a fitted effect of over 35% in size; also: potency is read from the fitted curve at half-maximal effect
# Outline: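 PXR-Luc HepG2 reporter cells (CYP3A4-driven luciferase) in 5% charcoal-stripped FBS medium, plated 5 h before compound addition, then treated 24 h at 37C. Luciferase read by ONE-Glo luminescence after 30 min at room temperature.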
SMILES,Potency [1],Potency [2],outcome [3],Potency [4],Potency [5],Potency [6],Potency [7],Potency [8],max activation [9] [%],Potency [10],Potency [11],Potency [12],Potency [13],Potency [14],Potency [15],Potency [9]
CCCc1c(OCCCOc2ccc(OCC(=O)O)cc2)ccc(C(C)=O)c1O,inactive,inactive,inactive,inactive,inactive,8.94 µM (active),inactive,–,–,–,–,–,–,–,–,–
Cc1c(C(=O)NN2CCCCC2)nn(-c2ccc(Cl)cc2Cl)c1-c1ccc(Cl)cc1,–,inactive,inactive,–,inactive,–,inactive,26.6 µM (active),-8.23,inactive,inactive,inactive,inactive,2.13 µM (active),–,–
NC(=O)N(O)[C@@H]1COc2cc(OCc3ccccc3)ccc21,–,inactive,inactive,inactive,10 µM (active),7.96 µM (active),2.52 µM (active),24.3 µM (active),–,–,–,5.03 µM (active),5.03 µM (active),inactive,12.2 µM (active),–
O=C(O)C(Cc1cc(I)c(O)c(I)c1)c1ccccc1 (stereo not drawn),–,inactive,–,inactive,–,9.77 µM (active),inactive,inactive,-2.03,inactive,inactive,inactive,24.5 µM (active),inactive,inactive,–
CO[C@@]12[C@H](COC(N)=O)C3=C(C(=O)C(C)=C(N)C3=O)N1C[C@@H]1N[C@@H]12,–,11.9 µM (active),inactive,11.9 µM (active),–,–,–,13.3 µM (active),–,–,inactive,inactive,30.9 µM (active),inactive,inactive,–
CC(C)C(=O)O,–,inactive,inactive,inactive,inactive,inactive,inactive,inactive,–,–,–,inactive,inactive,inactive,inactive,–
NC(=O)N(O)[C@@H]1C=C[C@H](Oc2cccc(Oc3ccc(F)cc3)c2)C1,–,inactive,inactive,inactive,5.03 µM (active),31.7 µM (active),0.894 µM (active),68.6 µM (active),–,–,–,8.94 µM (active),7.96 µM (active),–,19.3 µM (active),–
CCCCC(=O)O[C@]1(C(=O)CO)[C@@H](C)C[C@H]2[C@@H]3CCC4=CC(=O)C=C[C@]4(C)[C@@]3(F)[C@@H](O)C[C@@]21C,inactive,inactive,–,–,35.6 µM (active),35.6 µM (active),–,–,–,–,–,79.6 µM (active),inactive,inactive,34.4 µM (active),–
C=CC(C)=CCC=C(C)C,–,inactive,inactive,inactive,inactive,63.3 µM (active),28.3 µM (active),inactive,–,–,–,–,–,inactive,–,–
COCc1c(C(C)C)nc(C(C)C)c(/C=C/[C@@H](O)C[C@@H](O)CC(=O)O)c1-c1ccc(F)cc1,–,2.11 µM (active) and 958 nM (active),inactive,–,inactive,35.2 µM (active),–,–,–,3.16 µM (active),3.55 µM (active),inactive,30.9 µM (active),inactive,15 µM (active) and 10.8 µM (active),11.2 µM (active)
